Compounds with a hit are over-represented: about 3.4% of the library has one in this group of screens.
GPR151 activ: activators of human GPR151; PathHunter beta-arrestin GPR151 cells, luminescence; activation, % at 11.2 µM; 650,000 compounds, 1% hits; AID 1508602; in the data active = activation above about 4.9%
TEAD-YAP inh: TEAD-YAP interaction inhibition. HEK-TIYL cells, TEAD-Gal4/YAP UAS-luciferase luminescence. inhibition, % at 9.12 µM. 640,000 compounds, 1.4% hits. AID 1259422; in the data active = inhibition above about 32%
FBW7 act: human FBW7 E3 ligase activation, primary screen; 650,000 compounds, 0.13% hits; AlphaScreen FBW7–phospho-cyclin E peptide binding, activator screen; Q969H0; AID 1259310; normalized activity (activation), % at 26.1 µM; in the data active = normalized activity above about 1.9%;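 note: purified mutant Fbw7 with reduced substrate affinity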
MITF inh: blocks human microphthalmia-associated transcription factor; O75030; AlphaScreen MITF homodimerization, bead proximity signal; inhibition, % at 2.6 µM; 650,000 compounds, 0.91% hits; AID 1259374; in the data active = inhibition above about 50%
Target sequence (O75030 whole entry, looked up): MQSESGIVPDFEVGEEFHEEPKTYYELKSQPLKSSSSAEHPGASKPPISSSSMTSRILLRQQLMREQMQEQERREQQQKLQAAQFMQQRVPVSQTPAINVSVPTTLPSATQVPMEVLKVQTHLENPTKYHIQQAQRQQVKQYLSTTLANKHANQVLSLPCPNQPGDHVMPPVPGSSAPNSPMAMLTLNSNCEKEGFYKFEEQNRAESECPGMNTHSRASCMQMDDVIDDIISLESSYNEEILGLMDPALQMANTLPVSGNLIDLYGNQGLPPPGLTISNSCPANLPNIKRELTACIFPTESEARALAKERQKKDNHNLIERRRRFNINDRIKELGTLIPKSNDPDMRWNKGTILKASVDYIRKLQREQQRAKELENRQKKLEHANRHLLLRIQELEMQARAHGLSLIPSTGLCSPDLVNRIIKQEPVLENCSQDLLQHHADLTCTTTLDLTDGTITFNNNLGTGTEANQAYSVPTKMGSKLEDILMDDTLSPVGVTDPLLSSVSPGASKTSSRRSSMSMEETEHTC
Of the large screens only hits and unclear results are named; the others gave an inactive call.

CC1Cc2ccccc2N1C(=O)CSc1nnc(CSc2ncccn2)n1C (stereo not drawn)	none
c1ccc(N2CCN(c3nc(NCCN4CCOCC4)c4ncn(-c5ccsc5)c4n3)CC2)nc1	TEAD-YAP inh 57.4
CC(C)n1cnc2c(NC3CCN(Cc4ccccc4)CC3)nc(NCc3cccnc3)nc21	TEAD-YAP inh 76.4
O=C1CC(c2cccc(Br)c2)c2c(ccc3ccccc23)N1 (stereo not drawn)	TEAD-YAP inh 51
COc1ccc(-c2cnc3ccc(NC4CCOCC4)nn23)cn1	none
COC(=O)c1ccc(N2C(=O)NC(=O)/C(=C\c3ccc(O)c(OC)c3)C2=O)cc1	none
CC(Sc1nnc(-c2ccc3c(c2)OCO3)o1)C(N)=O (stereo not drawn)	TEAD-YAP inh 37
Cc1cc(=O)[nH]c(SCc2nc3sccn3c2Br)n1	none
CCCCc1n[nH]c2c1/C(=N\O)CC(c1ccccc1)C2 (stereo not drawn)	none
Cc1ccc(NC(=O)c2ccccc2NC(=O)c2cccc(S(=O)(=O)N3CCCCC3)c2)c(C)c1	none
C=CCNCCC1CCC(=O)N1Cc1ccc(C)o1 (stereo not drawn)	none
COc1cccc(-c2cnc(NCc3ccc(C)cc3)n2C)c1	none
COC(CN(C)C(=O)c1c(C)nc2ccccn12)OC	none
O=C(c1cc2n(n1)C(C(F)(F)F)CC(c1ccc3c(c1)OCO3)N2)N1CCN(c2cccc(Cl)c2)CC1 (stereo not drawn)	FBW7 act 3.7
O=C(COc1cccc2ccccc12)Nc1ccncc1	TEAD-YAP inh 40
COc1ccc(C(=O)NC(=S)Nc2cccc(C(=O)O)c2)cc1	TEAD-YAP inh 61
Cc1ccc(C(C)C)c(OCC(=O)Nc2sc(C)c(C)c2C(N)=O)c1	none
CCOc1ccccc1-c1cc(C(=O)N/N=C(/C)c2cccc(O)c2)[nH]n1	TEAD-YAP inh 51.6
CC1(C)CC(=O)c2cc3c(N)c(C(=O)NC4CCCCC4)sc3nc2C1	FBW7 act 2.4
O=C(CCCOc1ccccc1)Nc1ccc(S(=O)(=O)Nc2ncccn2)cc1	none
CC(=O)Cn1c(=O)c2c(nc3n(-c4ccc(C)c(C)c4)c(C)cn23)n(C)c1=O	none
CCOC(=O)/C=C/c1ccco1	none
C=CCc1ccccc1OCC(=O)N/N=C/c1ccccc1	TEAD-YAP inh 51
COc1cc(NC(=O)c2cccc(-n3cc(Nc4nc5ccccc5[nH]4)cn3)c2)cc(OC)c1OC	TEAD-YAP inh 33.7
O=C(COc1ccc(Cl)cc1Cl)Nc1ccc(NC(=O)c2ccco2)c(Cl)c1	none
CCN(CC)C(=O)c1cc(-c2ccc(Cl)cc2Cl)on1	none
CCOc1cccc(/C=C2/NC(=S)NC2=O)c1O	TEAD-YAP inh 51
COc1cc(Nc2nc(Nc3nc4ccccc4n3C)nc3c2ncn3-c2ccccc2)cc(OC)c1OC	TEAD-YAP inh 42
CC(=O)Oc1ccc(C(=O)O/N=C(\N)c2ccccn2)cc1	TEAD-YAP inh 50
COc1ccc(CC(=O)N2N=C3CCCCC3C2(O)C(F)(F)F)cc1 (stereo not drawn)	none
Cc1cc(S(=O)(=O)NC2CCCCC2)ccc1OCC(=O)NC(C)C	none
Cc1ccc2sc(-c3ccc(NC(=O)/C=C\C(=O)O)cc3)nc2c1	TEAD-YAP inh 90
CCN1CCN(c2ncnc3c(-c4ccc(OC)cc4)nsc23)CC1	none
CCC(CC)C(=O)N1c2ccccc2C(=C2SC(C(=O)OC)=C(C(=O)OC)S2)C(=S)C1(C)C	MITF inh 55
CC(=O)Oc1ccc(Br)c2cccnc12	none
CCOc1ccccc1NC(=O)C(C)Oc1ccc(OC)cc1 (stereo not drawn)	TEAD-YAP inh 48
N#CC1CCCc2c1[nH]c1ccc(Cl)cc21 (stereo not drawn)	TEAD-YAP inh 38.9
CC(C)C[C@H]1NC(=O)[C@@H]2C[C@H](NCc3nc(-c4ccc(F)cc4)cs3)CN2C1=O	none
CCNc1cccc(C(=O)NCCOc2ccccc2)n1	none
CCCNc1ccnc2c(-c3ccc(O)cc3)cnn12	TEAD-YAP inh 97
Cc1ccc(C)c2[nH]c(=O)c(CN(CCO)C(=O)c3ccccc3F)cc12	none
CC(=O)Nc1ccc(NC(=O)C2CCCN2C(=O)Nc2cccc(Cl)c2)cc1 (stereo not drawn)	none
Cc1ccccc1CSc1ncccc1C(=O)O	none
COc1ccc(C(=O)Nc2cccc(-c3nc4ncccc4o3)c2C)cc1[N+](=O)[O-]	none
COc1cccc2cc(C(=O)NCc3cccc(Cl)c3)c(=Nc3ccc(C(=O)O)cc3)oc12	TEAD-YAP inh 34.6
CCOc1cc(C#N)c(NC(=O)c2cccs2)cc1OCC	TEAD-YAP inh 48
Cc1cc(C(=O)N/N=C\c2cc(C(C)(C)C)ccc2O)n[nH]1	none
Cc1ccc(Cl)c(OCC(=O)Nc2nccs2)c1	TEAD-YAP inh 56.1
Oc1c(CN2CCCCC2)cc(COCc2ccccc2)c2cccnc12	TEAD-YAP inh 74, MITF inh 98
N#C/C=C(/NCc1ccc(Cl)cc1)c1cccc([N+](=O)[O-])c1	none
c1csc(CNc2ncnc3nc[nH]c23)c1	none
CCOc1cc(C(=O)N/N=C/c2ccc(O)cc2O)cc(OCC)c1OCC	TEAD-YAP inh 72
CCC(C)c1ccccc1OCC(O)CNC1CCCC1 (stereo not drawn)	none
COc1ccc2cc3c(N)nn(C(=O)c4ccccc4C)c3nc2c1	TEAD-YAP inh 45
CN1CCN(c2ccc(-c3ccc4c(-c5cccc(O)c5)[nH]nc4n3)cn2)CC1	TEAD-YAP inh 96
CCOc1ccc2ccccc2c1C(=O)NCc1cccs1	none
COc1cccc(CN2CCN(S(=O)(=O)c3ccccc3)CC2)c1OC	none
CN1CCC(N(C)Cc2ccccc2C(F)(F)F)CC1	none
Cc1nc(NCCC2=CCCCC2)c2cc(C)sc2n1	TEAD-YAP inh 41
N#CC1=C(N)Oc2cc(N)ccc2C12C(=O)Nc1ccc(Br)cc12 (stereo not drawn)	none
Cc1ccc2c(c1)N(C)/C(=C/c1cccc[n+]1C)S2	TEAD-YAP inh 55
O=C(CCc1ccccc1)Nc1ccc(Cc2ccncc2)cc1	TEAD-YAP inh 40
COc1ccc(NC(=O)C(=O)NCC2CCCN2S(=O)(=O)c2cccs2)cc1 (stereo not drawn)	TEAD-YAP inh 45
Cc1[nH]ncc1-c1ccc2nc(NC(=O)C3COc4ccc(F)cc4C3)sc2c1 (stereo not drawn)	TEAD-YAP inh 57
Cc1cccc(N(CC(=O)NCc2ccccc2)C(=O)CCC(=O)Nc2ccccn2)c1	FBW7 act 1.9
CCNC(=O)n1cc(-c2ccncn2)c(-c2ccncc2)n1	none
CCOc1ccc2[nH]c3nc(SCC(=O)NC(C)C)nnc3c2c1	none
Oc1c(I)cc(I)c2cccnc12	TEAD-YAP inh 52
COc1ccc(CC(=O)Nc2cc(-c3cnn(C)c3)ccn2)cc1	TEAD-YAP inh 43
Cc1cccc(N(C)c2ccnc3c(-c4cccc(CO)c4)cnn23)c1	TEAD-YAP inh 76
Cc1cc(C)nc(NC(=O)Nc2cccc(Cl)c2)c1	none
O=C(NCCc1ccccc1)c1ccc(OC2CCN(C(=O)Cn3cncn3)CC2)cc1	TEAD-YAP inh 76
O=C(N/N=C/c1ccc(Cl)c([N+](=O)[O-])c1)c1ccccc1[N+](=O)[O-]	none
CC(=O)C/C(=N/NC(N)=S)C(F)(F)F	TEAD-YAP inh 55
Cc1ncn(-c2ccc(Nc3ncc4cccc(-c5nccs5)c4n3)cc2)n1	TEAD-YAP inh 56
